# Measured values as given in the supplement of paper PMC11732987, “Enantioselective OTUD7B fragment discovery through chemoproteomics screening and high-throughput optimisation” (Communications Chemistry, 2025).
# Unmarked numbers belong to inactive results.
# Legend:
# Test in all cases: log2 ratio of Biotin-Ahx-Ub-VS probe labelling (fragment/DMSO); higher = less target engagement (more negative = stronger competition), active = hit call of the paper (q ≤ 0.05, log2 ratio ≤ -1)
# Conditions in all cases: compound concentration: 200 uM; treatment time: 3 h
# OTUD6B = biological target: T1, OTUD6B (UniProt Q8N6M0)
# T1 sequence (whole entry): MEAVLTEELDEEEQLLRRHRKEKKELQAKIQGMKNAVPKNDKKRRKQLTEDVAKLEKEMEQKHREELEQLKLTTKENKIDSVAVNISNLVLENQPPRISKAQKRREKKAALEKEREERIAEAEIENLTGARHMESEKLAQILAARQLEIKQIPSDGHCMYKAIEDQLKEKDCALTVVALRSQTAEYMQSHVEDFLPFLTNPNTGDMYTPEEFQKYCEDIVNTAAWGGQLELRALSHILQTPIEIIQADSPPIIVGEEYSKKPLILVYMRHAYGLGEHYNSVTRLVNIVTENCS
# Outline: (§1)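 Average log2 ratios of fragment over vehicle were obtained by unpaired t-test from global-median-normalised Spectronaut label-free quantities. Proteins with ≥2 unique peptides were included. HEK293T lysate (495 µg per sample) was treated in triplicate with fragment at 200 µM or vehicle for 3 h, then with Biotin-Ahx-Ub-VS at 0.5 µM final for 1 h, and labelled DUBs were NeutrAvidin-enriched and run by diaPASEF LC-MS/MS.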
# OTUD7B = biological target: T2, OTUD7B (UniProt Q6GQQ9)
# T2 sequence (whole entry): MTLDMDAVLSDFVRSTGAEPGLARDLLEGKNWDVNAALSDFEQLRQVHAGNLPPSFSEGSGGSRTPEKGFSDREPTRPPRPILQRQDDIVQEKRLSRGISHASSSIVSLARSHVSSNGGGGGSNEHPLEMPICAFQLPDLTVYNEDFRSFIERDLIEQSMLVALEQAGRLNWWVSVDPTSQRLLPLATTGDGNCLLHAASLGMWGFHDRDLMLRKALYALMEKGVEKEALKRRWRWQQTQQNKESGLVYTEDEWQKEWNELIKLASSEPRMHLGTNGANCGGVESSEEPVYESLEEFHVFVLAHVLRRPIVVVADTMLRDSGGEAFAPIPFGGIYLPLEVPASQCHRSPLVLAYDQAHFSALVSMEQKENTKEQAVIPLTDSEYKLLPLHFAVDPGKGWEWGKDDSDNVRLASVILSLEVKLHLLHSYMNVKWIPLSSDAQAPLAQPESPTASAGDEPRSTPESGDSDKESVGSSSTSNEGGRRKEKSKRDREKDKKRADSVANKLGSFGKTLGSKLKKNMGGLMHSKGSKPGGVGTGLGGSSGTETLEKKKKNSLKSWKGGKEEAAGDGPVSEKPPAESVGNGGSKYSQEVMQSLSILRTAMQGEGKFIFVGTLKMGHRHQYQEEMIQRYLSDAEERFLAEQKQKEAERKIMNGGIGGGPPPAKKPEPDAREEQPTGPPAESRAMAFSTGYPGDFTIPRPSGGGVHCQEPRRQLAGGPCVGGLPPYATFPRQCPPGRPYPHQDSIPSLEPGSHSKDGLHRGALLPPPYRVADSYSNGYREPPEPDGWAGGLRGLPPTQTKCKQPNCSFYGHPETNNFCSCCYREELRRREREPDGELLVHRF
# Outline: as §1
# PRPF8 = PRPF8 (UniProt Q6P2Q9)
# Outline: as §1
# PSMD7 = biological target: T3, PSMD7 (UniProt P51665)
# T3 sequence (whole entry): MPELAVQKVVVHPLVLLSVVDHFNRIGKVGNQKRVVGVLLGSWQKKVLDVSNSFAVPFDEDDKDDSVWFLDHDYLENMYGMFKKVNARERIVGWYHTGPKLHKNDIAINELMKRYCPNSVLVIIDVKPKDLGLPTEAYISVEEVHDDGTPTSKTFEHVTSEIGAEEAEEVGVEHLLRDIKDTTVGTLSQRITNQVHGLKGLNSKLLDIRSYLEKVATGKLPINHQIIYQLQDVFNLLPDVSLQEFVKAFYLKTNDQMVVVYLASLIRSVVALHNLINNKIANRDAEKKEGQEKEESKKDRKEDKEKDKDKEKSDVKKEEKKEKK
# Outline: as §1
# UCHL1 = UCHL1 (UniProt P09936)
# UCHL1, sequence (P09936 whole entry, looked up): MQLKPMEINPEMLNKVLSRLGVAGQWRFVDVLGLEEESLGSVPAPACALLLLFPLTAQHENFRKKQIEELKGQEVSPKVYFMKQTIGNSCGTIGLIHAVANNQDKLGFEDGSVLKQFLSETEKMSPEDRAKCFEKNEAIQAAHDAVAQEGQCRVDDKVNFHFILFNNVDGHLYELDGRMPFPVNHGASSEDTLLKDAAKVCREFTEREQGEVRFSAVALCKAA
# Outline: as §1
# UCHL3 = biological target: T4, UCHL3 (UniProt P15374)
# T4 sequence (whole entry): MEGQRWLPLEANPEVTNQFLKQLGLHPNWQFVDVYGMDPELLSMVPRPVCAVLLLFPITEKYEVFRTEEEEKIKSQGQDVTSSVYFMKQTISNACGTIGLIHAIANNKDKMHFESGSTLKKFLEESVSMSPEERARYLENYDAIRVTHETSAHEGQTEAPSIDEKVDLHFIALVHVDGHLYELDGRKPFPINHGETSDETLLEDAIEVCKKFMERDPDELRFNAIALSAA
# Outline: as §1
# UCHL5 = biological target: T5, UCHL5 (UniProt Q9Y5K5)
# T5 sequence (whole entry): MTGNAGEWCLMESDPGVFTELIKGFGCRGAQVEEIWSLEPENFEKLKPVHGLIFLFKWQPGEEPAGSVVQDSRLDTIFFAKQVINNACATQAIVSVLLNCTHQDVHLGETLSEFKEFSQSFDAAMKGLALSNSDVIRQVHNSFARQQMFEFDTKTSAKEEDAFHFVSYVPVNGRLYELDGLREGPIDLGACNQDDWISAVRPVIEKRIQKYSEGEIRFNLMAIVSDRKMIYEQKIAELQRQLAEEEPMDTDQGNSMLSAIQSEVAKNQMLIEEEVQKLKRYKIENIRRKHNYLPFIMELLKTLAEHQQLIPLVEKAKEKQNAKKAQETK
# Outline: as §1
# USP10 = USP10 (UniProt Q14694)
# USP10, sequence (Q14694 whole entry): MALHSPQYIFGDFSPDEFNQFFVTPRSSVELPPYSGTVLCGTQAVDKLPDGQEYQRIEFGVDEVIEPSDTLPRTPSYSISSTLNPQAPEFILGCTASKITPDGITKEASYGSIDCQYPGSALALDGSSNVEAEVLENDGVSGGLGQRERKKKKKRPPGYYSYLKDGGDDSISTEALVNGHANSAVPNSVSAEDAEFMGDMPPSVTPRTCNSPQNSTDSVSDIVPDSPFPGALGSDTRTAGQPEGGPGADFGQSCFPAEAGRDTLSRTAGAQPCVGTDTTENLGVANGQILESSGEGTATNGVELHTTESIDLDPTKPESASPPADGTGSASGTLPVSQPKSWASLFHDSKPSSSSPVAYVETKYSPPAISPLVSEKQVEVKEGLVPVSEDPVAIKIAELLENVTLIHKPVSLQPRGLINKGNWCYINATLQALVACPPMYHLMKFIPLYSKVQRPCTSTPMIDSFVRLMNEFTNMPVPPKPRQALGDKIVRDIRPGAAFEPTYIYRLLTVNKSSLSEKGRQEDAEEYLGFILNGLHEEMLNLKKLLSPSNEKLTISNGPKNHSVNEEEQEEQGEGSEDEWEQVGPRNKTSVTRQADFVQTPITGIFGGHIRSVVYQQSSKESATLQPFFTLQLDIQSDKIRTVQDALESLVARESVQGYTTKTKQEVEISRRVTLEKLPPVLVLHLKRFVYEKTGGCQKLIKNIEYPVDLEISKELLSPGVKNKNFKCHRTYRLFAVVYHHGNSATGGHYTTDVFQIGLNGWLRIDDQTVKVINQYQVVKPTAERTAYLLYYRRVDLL
# Outline: as §1
# USP15 = biological target: T6, USP15 (UniProt Q9Y4E8)
# T6 sequence (whole entry): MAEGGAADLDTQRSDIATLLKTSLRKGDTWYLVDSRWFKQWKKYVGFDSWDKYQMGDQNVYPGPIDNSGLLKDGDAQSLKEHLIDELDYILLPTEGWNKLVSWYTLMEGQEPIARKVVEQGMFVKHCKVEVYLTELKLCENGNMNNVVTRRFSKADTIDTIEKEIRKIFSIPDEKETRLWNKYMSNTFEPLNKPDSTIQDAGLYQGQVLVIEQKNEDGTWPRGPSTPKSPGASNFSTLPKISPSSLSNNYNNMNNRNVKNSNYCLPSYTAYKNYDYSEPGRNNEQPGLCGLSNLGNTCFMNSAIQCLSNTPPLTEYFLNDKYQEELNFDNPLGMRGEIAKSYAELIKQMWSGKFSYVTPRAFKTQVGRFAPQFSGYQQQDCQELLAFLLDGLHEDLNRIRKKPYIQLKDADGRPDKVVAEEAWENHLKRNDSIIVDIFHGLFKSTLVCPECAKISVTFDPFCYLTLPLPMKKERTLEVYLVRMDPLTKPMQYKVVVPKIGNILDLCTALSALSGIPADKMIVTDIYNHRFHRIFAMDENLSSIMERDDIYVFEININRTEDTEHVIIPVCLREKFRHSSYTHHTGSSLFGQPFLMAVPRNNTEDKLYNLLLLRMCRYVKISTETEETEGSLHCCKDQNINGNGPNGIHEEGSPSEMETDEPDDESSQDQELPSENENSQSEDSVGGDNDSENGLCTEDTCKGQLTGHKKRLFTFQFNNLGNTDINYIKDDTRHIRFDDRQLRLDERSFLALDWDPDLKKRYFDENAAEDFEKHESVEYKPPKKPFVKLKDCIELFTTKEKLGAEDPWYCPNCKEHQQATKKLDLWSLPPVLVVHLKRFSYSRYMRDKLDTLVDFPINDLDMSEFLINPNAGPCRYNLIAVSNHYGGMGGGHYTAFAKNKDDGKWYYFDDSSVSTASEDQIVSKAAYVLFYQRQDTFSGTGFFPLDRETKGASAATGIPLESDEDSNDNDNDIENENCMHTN
# Outline: as §1
# USP16 = USP16 (UniProt Q9Y5T5)
# USP16, sequence (Q9Y5T5 whole entry, looked up): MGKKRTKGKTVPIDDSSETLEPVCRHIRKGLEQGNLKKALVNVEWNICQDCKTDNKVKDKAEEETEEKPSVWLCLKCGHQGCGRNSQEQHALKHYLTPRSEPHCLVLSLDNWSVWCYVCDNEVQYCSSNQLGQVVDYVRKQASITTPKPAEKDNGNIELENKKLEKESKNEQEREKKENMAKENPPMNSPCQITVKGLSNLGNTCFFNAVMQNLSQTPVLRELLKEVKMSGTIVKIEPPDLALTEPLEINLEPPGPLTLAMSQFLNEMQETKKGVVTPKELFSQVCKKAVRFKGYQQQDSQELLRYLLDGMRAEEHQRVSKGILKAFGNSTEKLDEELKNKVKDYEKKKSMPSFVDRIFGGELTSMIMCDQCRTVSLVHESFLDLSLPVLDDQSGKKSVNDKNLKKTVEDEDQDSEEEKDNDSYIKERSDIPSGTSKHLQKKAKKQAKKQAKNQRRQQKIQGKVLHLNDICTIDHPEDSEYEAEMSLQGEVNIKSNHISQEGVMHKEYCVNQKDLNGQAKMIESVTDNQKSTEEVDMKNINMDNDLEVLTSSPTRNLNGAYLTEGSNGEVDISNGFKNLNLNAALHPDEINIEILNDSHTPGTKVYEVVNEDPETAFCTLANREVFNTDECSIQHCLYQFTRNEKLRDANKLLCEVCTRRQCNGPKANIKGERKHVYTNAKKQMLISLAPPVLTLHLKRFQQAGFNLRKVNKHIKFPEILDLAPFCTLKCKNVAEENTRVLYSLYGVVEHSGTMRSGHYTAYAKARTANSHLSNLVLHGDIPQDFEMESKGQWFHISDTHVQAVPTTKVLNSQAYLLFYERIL
# Outline: as §1
compound,measurement,setting,value
COc1cccc(CN(C)C(=O)CCl)c1,log2 ratio of Biotin-Ahx-Ub-VS probe labelling,OTUD6B,-0.198
same,log2 ratio of Biotin-Ahx-Ub-VS probe labelling,OTUD7B,-0.364
same,log2 ratio of Biotin-Ahx-Ub-VS probe labelling,PRPF8,-0.0045
same,log2 ratio of Biotin-Ahx-Ub-VS probe labelling,PSMD7,-0.109
same,log2 ratio of Biotin-Ahx-Ub-VS probe labelling,UCHL1,-1.22 (active)
same,log2 ratio of Biotin-Ahx-Ub-VS probe labelling,UCHL3,0.229
same,log2 ratio of Biotin-Ahx-Ub-VS probe labelling,UCHL5,-0.0244
same,log2 ratio of Biotin-Ahx-Ub-VS probe labelling,USP10,-0.22
same,log2 ratio of Biotin-Ahx-Ub-VS probe labelling,USP15,-0.251
same,log2 ratio of Biotin-Ahx-Ub-VS probe labelling,USP16,0.142
